Screening results as filed in PubChem.
This is a sample that favours compounds with a hit; in the whole collection about 2.9% have one here.
rCAG RNA binder: binds r(CAG) RNA repeats; r(CAG) RNA repeat, TO-PRO-1 dye displacement fluorescence; inhibition, % at 3 µM; 370,000 compounds, 1.3% hits; AID 651821;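 active = inhibition above the plate cutoff, the mean of all test compounds on that plate plus 3 SD, cut at about 35% in these data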;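 also: 0% = DMSO alone and 100% = 100 µM mitoxantrone as full dye displacement; higher means more dye released from RNA so lower well fluorescence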
PAFAH2 FP inh: inhibitors of human PAFAH2; 340,000 compounds, 0.99% hits; recombinant PAFAH2, FP-rhodamine activity probe, fluorescence polarization; inhibition, % at 3.39 µM;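 active = inhibition above the mean over all tested compounds plus 3 SD, cut at about 30% in these data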;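 also: inhibitors block probe labeling of enzyme so polarization drops; 0% = enzyme with DMSO and 100% = wells lacking PAFAH2 protein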
PAFAH1B3 inh: inhibitors of human PAFAH1B3. AID 492972. recombinant PAFAH1B3, FP-rhodamine probe, fluorescence polarization. Q15102. 340,000 compounds, 0.28% hits. inhibition, % at 3.39 µM;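 active = inhibition above the screen-wide average of all tested compounds plus 3 SD, cut at about 25% in these data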;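 also: 0% = enzyme with DMSO only and 100% = wells lacking PAFAH1B3 protein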
Target sequence (Q15102 whole entry, looked up): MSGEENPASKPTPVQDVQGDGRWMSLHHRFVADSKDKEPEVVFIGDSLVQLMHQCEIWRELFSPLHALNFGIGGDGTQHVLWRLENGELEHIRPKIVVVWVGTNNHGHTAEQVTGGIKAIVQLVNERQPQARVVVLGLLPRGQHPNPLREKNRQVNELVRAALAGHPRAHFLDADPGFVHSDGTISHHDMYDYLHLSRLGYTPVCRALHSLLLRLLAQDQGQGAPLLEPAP
EBNA-1 inh: blocks EBNA-1 binding to DNA | EBNA-1 DNA binding, fluorescence polarization | inhibition, % at 14.8 µM | 300,000 compounds, 0.34% hits; in the data active = inhibition above about 28%
PAFAH1B2 FP inh: PAFAH1B2 (human) inhibition. recombinant PAFAH1B2, FP-rhodamine activity probe, fluorescence polarization. 340,000 compounds, 1.2% hits. inhibition, % at 3.39 µM;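 active = inhibition above the mean of all tested compounds plus 3 SD, cut at about 24% in these data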;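 also: 0% = enzyme with DMSO and 100% = wells lacking PAFAH1B2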
Target sequence (P68402 whole entry, looked up): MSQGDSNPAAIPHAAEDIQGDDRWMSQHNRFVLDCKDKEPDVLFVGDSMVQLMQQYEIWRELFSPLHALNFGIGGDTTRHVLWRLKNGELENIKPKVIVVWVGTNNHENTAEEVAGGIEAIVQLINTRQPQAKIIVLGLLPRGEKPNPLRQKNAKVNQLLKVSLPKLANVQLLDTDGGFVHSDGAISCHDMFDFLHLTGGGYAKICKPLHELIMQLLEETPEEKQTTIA
ZTA DNA inh: ZTA (EBV) inhibition in EBNA-1 counter-screen; ZTA-DNA binding, fluorescence polarization; 320,000 compounds, 0.15% hits; inhibition, % at 11 µM; in the data active = inhibition above about 33%
Target sequence (P03206 whole entry, looked up): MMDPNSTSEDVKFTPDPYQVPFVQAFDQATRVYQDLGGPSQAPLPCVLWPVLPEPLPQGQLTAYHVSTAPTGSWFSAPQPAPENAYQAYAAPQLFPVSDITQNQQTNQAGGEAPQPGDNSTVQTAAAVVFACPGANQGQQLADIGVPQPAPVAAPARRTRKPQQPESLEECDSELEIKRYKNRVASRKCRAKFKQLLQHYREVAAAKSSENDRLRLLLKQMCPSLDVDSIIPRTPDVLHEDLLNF
rCAG binder conf: r(CAG) RNA repeat binding, confirmation; shares compounds with rCAG RNA binder; TO-PRO-1 dye displacement fluorescence; inhibition, % at 3 µM; 4,300 compounds, 70% hits; AID 652065;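 active = inhibition above a per-plate cutoff, the mean inhibition of sample wells plus 3 SD, cut at about 35% in these data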;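 also: loss of TO-PRO-1 fluorescence as compound displaces dye from 1x1 AA loop RNA; 0% = DMSO only wells and 100% = 100 µM mitoxantrone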
dCAG dye counter: DNA CAG dye complex inhibition counter-screen; shares compounds with rCAG RNA binder; d(CAG) DNA oligo TO-PRO-1 dye displacement, fluorescence; inhibition, % at 3 µM; 4,300 compounds, 94% hits; AID 652068;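 active = inhibition above its plate's cutoff, the mean test-well inhibition plus 3 SD, cut at about 4.8% in these data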;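 also: 0% = DNA dye mix with DMSO and 100% = 100 µM mitoxantrone; hits displace the dye from DNA and so lower well fluorescence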
Numbers without * were called inactive; · = not tested or not shown.

SMILES	rCAG RNA binder	PAFAH2 FP inh	PAFAH1B3 inh	EBNA-1 inh	PAFAH1B2 FP inh	ZTA DNA inh	rCAG binder conf	dCAG dye counter
O=C(Nc1ccc(Br)c2ccccc12)c1ccc2ccccc2c1O	77.3*	47.6*	22.2	14.2	18.2	3.1	78.2*	40.0*
O=C(O)c1ccc(NC2=C/C(=N/S(=O)(=O)c3cccs3)c3ccccc3C2=O)cc1	16.7	·	·	·	·	·	·	·
COc1ccc(C(C)=O)cc1CN1C(=O)C(C)ON=C1c1ncccc1C (stereo not drawn)	1.5	·	·	·	·	·	·	·
COc1ccc(/C=N/NC(=O)c2nn(-c3ccc(Cl)cc3)c(=O)c3c(N)scc23)cc1	42.2*	5.0	8.1	-9.1	9.8	-10.5	27.2	17.9*
Cc1ccc2nc(N3C(=O)C(O)=C(C(=O)c4ccco4)C3c3ccc(O)cc3)sc2c1 (stereo not drawn)	66.9*	14.5	8.0	3.4	5.1	-1.5	49.6*	15.5*
CCOc1cc(C(=O)Nc2ccc(S(=O)(=O)Nc3nnc(CC)s3)cc2)cc(OCC)c1OCC	63.2*	-3.5	-1.4	-0.8	6.8	12.5	66.7*	27.9*
O=C(O)c1ccc(NC(=O)c2cn(-c3ccccc3)nc2-c2ccc(Br)cc2)cc1	81.6*	-17.2	-3.6	-14.1	-1.8	-5.9	68.5*	28.4*
CCOC(=O)c1cc(OC(=O)c2cccc([N+](=O)[O-])c2)n(-c2ccccc2)n1	35.3*	2.9	-3.5	-9.1	3.4	-4.3	1.6	0.8
CCOC(=O)c1c(C)[nH]c(C(=O)OCC(=O)Nc2cc(Cl)ccc2OC)c1C	-3.0	-8.9	2.5	12.7	0.3	15.6	·	·
CCCCOc1cccc(-c2nnc(N)s2)c1	0.9	0.2	7.7	12.3	-2.2	-1.4	·	·
Cc1ccc(OCc2nnc(SCC(=O)Nc3cccc4ccccc34)n2Cc2ccco2)cc1	4.5	·	·	·	·	·	·	·
O=C(/C=C/c1ccc2c(c1)OCO2)Nc1c(C(=O)O)[nH]c2ccccc12	44.7*	6.4	3.6	4.4	9.4	-9.6	38.1*	13.3*
CC(=O)Nc1ccc(S(=O)(=O)NNC(=O)c2cc3c4ccccc4n(C)c3s2)cc1	35.5*	2.1	-11.5	13.0	-2.2	-9.6	31.5	15.9*
CC(C)c1c(C(=O)Nc2ccccc2)c(-c2ccccc2)c(-c2ccc(F)cc2)n1CC[C@@H](O)C[C@@H](O)CC(=O)O	37.4*	·	·	·	·	·	36.2*	9.9*
CCc1ccccc1NC(=O)c1cc([N+](=O)[O-])ccc1N1CCOCC1	-5.4	1.0	3.1	-8.0	2.7	8.1	·	·
O=C(CSc1nnc(-c2ccccc2)n1-c1ccccc1)Nc1ccccc1-c1ccccc1	0.8	·	·	·	·	·	·	·
CCNC(=O)N(C)[C@H]1C[C@H]2c3[nH]c4cccc(-c5cccc(F)c5)c4c3CCN2C(=O)[C@H]1[C@H](C)O	6.4	·	·	·	·	·	·	·
COc1ccc(/C=N\NC(=S)SCN2C(=O)C3CCC(C)(C2=O)C3(C)C)cc1 (stereo not drawn)	5.9	11.9	3.6	1.1	1.4	-22.2	·	·
Fc1ccccc1-c1n[nH]c(=S)n1N=Cc1cccc(OCc2ccccc2)c1	73.1*	·	·	·	·	·	63.8*	24.1*
Cc1ccc(-c2cc(C(=O)Nc3ccc(S(=O)(=O)Nc4onc(C)c4C)cc3)c3ccccc3n2)cc1	87.2*	7.3	10.6	-4.1	7.2	-0.4	85.5*	60.8*
CCCC(=O)NNC(=O)CCC(=O)Nc1ccccc1Cl	0.4	4.0	1.9	-8.6	-3.7	-7.4	·	·
O=C1NN(c2ccccc2)C(=O)/C1=C/c1coc2ccccc2c1=O	39.2*	11.2	5.0	-9.9	1.6	1.9	10.6	2.5
Cc1cc(C)c(C(=O)Nc2ccc(S(=O)(=O)Nc3onc(C)c3C)cc2)c(C)c1	13.7	7.0	8.7	2.3	-4.3	-15.9	·	·
CC(C)=CCc1c(O)ccc2c1OC(c1ccc(O)c(O)c1)CC2=O (stereo not drawn)	11.2	7.4	14.6	6.8	5.8	-12.7	·	·
O=S1(=O)c2c(cccc2N2CCC[C@@H]2CO)OCCCN1C1CC1	4.1	·	·	·	·	·	·	·
SMILES	rCAG RNA binder	PAFAH2 FP inh	PAFAH1B3 inh	EBNA-1 inh	PAFAH1B2 FP inh	ZTA DNA inh	rCAG binder conf	dCAG dye counter
O=C(O)c1cc(N=Cc2c(O)c3ccccc3oc2=O)ccc1O	37.8*	2.6	4.7	·	3.4	·	19.3	2.7
COc1ccc(/C=N\NC(=O)c2cc(O)c(O)c(O)c2)cc1COc1ccc(C(=O)OCC(C)C)cc1	49.8*	30.6*	26.3*	0.2	13.2	-3.4	56.1*	35.2*
Cc1cccc(NC(=O)Nc2ccccc2C(=O)N2CCCC2)c1	-0.8	·	·	·	·	·	·	·
CCc1nnc(NS(=O)(=O)c2ccc(NC(=S)NC(=O)c3ccc(OC)cc3)cc2)s1	70.5*	-0.2	-0.7	-5.0	-4.8	-0.4	66.6*	33.4*
O=C1C(=Cc2cn(-c3ccccc3)nc2-c2ccc(OCc3ccccc3)cc2)SC(=S)N1CCS(=O)(=O)O	58.8*	·	·	·	·	·	71.6*	49.3*
Nc1c(SCCC(=O)O)ccc2c1C(=O)c1ccccc1C2=O	36.8*	-8.5	-4.6	-15.7	0.8	-5.3	14.6	2.3
COc1ccc(C2=NN(c3ccccc3)C(c3cn(CCC(=O)O)nc3-c3ccccc3)C2)cc1 (stereo not drawn)	39.0*	1.4	3.8	4.1	4.1	12.4	45.5*	11.9*
O=C1O[C@@H](c2ccccc2)C[C@@H](O)C(=O)CCCCc2ccccc21	2.8	·	·	·	·	·	·	·
COc1ccc(C2CC(c3ccccc3)=NN2c2ccc(S(N)(=O)=O)cc2)cc1OC (stereo not drawn)	9.6	6.9	1.8	1.7	0.5	-13.8	·	·
CS(=O)(=O)C1=NSC2=NC(=O)/C(=C\c3cccn3-c3ccc(Cl)cc3)C(=N)N21	84.7*	-8.9	5.3	9.3	63.8*	18.4	84.6*	54.1*
COc1ccc(NC(=O)Nc2nnc(CC(=O)Nc3ccccc3)s2)cc1	42.5*	1.0	1.0	10.3	2.0	2.1	15.9	14.8*
CCOC(=O)CC(=O)CSc1nc2c(sc(=S)n2-c2ccc(OCC)cc2)c(=O)[nH]1	61.2*	-0.2	5.4	1.3	3.0	9.0	53.3*	18.8*
CCn1c(SCC(=O)NCCc2ccc(OC)c(OC)c2)nc2c([nH]c3ccccc32)c1=O	1.6	·	·	·	·	·	·	·
Cc1cc(Br)c2nc(-c3ccccc3)c(Cc3cccc(Cl)c3)n2c1	9.9	·	·	·	·	·	·	·
CC(=O)N1CC=C2C(C#N)=C(N)C(C#N)(C#N)C(CCc3ccccc3)C2C1 (stereo not drawn)	3.8	-5.9	10.0	3.1	12.8	-0.4	·	·
